# PubChem BioAssay AID430 (Sanford-Burnham Center for Chemical Genomics, 2006)
# In all, about 63,000 compounds went through this assay and about 1,100 (1.7%) were called active. Shown is part of a subset that was picked to be rich in actives. Potency and affinity values are given separately. A number with no mark means an inactive call. Cut-off read from the data, not from the text of the source: active = cytotoxicity above about 50%; inactive = the rest.
# Test: HPDE-C7 pancreatic duct cell viability loss – fluorescence, HTS (AID 430);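 note: cells exposed to compound for 48 hours before viability readout; 0% = vehicle and 100% = reference cytotoxic drug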
# Conditions: HPDE-C7 pancreatic duct cells viability, at 10 µM, stronger effect = higher value
row,SMILES,cytotoxicity
1,COc1ccc(C(=O)N2CCN(c3ccc(C)cc3C)CC2)cc1OC,-9.6%
2,Cc1cc(NC(=O)COC(=O)c2ccc(S(=O)(=O)N3CCCc4ccccc43)cc2)no1,58.6% (active)
3,Cn1c(N2CCC(C(N)=O)CC2)nc2c1c(=O)n(Cc1ccc(Br)cc1)c(=O)n2C,28.6%
4,O=C(O)c1ccc(Cl)c(S(=O)(=O)NCc2ccco2)c1,-12.1%
5,COc1cccc(C(=O)Nc2ccc(C)cc2)c1,-1.9%
6,COc1cc(S(=O)(=O)N2CCN3CCCC3C2)ccc1-n1cnnn1 (stereo not drawn),5.7%
7,Cc1[nH]nc(-c2ccc(O)cc2O)c1Oc1ccccc1,69.8% (active)
8,c1ccc(-n2ncc3c(NCc4ccco4)ncnc32)cc1,1.4%
9,COc1ccc(C2CC(c3ccccc3)Nc3nc(NC(=O)c4cccs4)nn32)cc1 (stereo not drawn),-3.4%
10,O=C(COC(=O)CCC(=O)c1ccc2c(c1)OCCO2)NCc1ccc2c(c1)OCO2,-8.4%
11,Nc1nnc(SCc2ccc(F)cc2)s1,-16.7%
12,O=C(CN1CCN(c2ccccc2)CC1)Nc1cccc(C(F)(F)F)c1,-4.7%
13,CC1(C)COCN1S(=O)(=O)c1ccc(C(=O)Nc2nnc(-c3ccc(Cl)s3)o2)cc1,95.1% (active)
14,N#Cc1c(NCCCO)nc(-c2ccccc2)c2c1CCCC2,38.6%
15,C=CCn1c(C)cc(C(=O)CSc2nnc(Cc3ccccc3)o2)c1C,-20.7%
16,COc1ccc(N2CCN(CC(=O)Nc3nnc(-c4ccccc4)s3)CC2)cc1,50.3% (active)
17,Cc1ccc2oc(-c3ccc(NC(=O)c4cccnc4)cc3)nc2c1,51.4% (active)
18,COc1ccc(NC(=O)CS(=O)CC(=O)Nc2cc(Cl)ccc2OC)cc1 (stereo not drawn),-12.2%
19,O=C(c1ccc(COc2ccc(Cl)cc2)o1)N1CCN(Cc2ccc3c(c2)OCO3)CC1,69.1% (active)
20,CC(C)(C)n1nc2c(c1NC(=O)c1ccc(Br)cc1)CS(=O)C2 (stereo not drawn),0.9%
21,O=C(Cc1ccc2c(c1)OCCO2)c1c(O)cc(O)cc1O,60.9% (active)
22,COc1ccc(OCC(=O)Nc2ccc3c(c2)nc(CCN2CCOCC2)n3C)cc1,10.7%
23,COc1cc(OC)cc(-c2nnc(SCC(=O)N3c4ccccc4Sc4ccccc43)o2)c1,-10.6%
24,CCC(=O)Nc1c2c(nn1-c1ccc(C)cc1C)CSC2,-2.4%
25,COc1cccc(OCc2nc3ccccc3[nH]2)c1,-1.9%

row,SMILES,cytotoxicity
1,CCOC(=O)C1CCCN(CC(=O)NC2=Nc3ccccc3N=C(C)C2c2ccccc2)C1 (stereo not drawn),3.8%
2,CCOC(=O)N1CCN(CC(=O)Nc2cc(OCC)ccc2OCC)CC1,-9.8%
3,C(=N\n1cnnc1)/c1cn(-c2cccs2)nc1-c1ccccc1,-5.7%
4,CC[C@@H](C)[C@H](NC(=O)OC(C)(C)C)c1nnc(S(=O)(=O)Cc2cc(C)ccc2C)o1,58.1% (active)
5,CCn1c(COc2ccccc2C)nnc1SCC(=O)N1CCC(C)CC1,-9.2%
6,COc1ccccc1C(=O)NCc1ccncc1,-7.2%
7,N#Cc1c(-c2ccccc2)nc(SCc2nc(N)nc(N3CCCCC3)n2)[nH]c1=O,9.2%
8,COC(=O)c1nc2n(n1)C(c1ccc(OC)c(OC)c1OC)C1=C(CCCC1=O)N2 (stereo not drawn),2.9%
9,Cc1ccc2[nH]c3c(N4CCCCCC4)ncnc3c2c1,23.7%
10,COc1ccccc1NC(=O)C1=C(C)Nc2ncnn2C1c1cccs1 (stereo not drawn),3.3%
11,CN1CCN(CC#CC2(O)CCCCC2)CC1,-31.9%
12,COc1ccc(N(CC(=O)Nc2cc(Cl)ccc2OC)S(=O)(=O)c2c(C)noc2C)cc1,73.4% (active)
13,CC12C=CC3(O1)C(C(=O)N(c1cccnc1)C3C(=O)NC1CCCCC1)C2C(=O)Nc1ccccc1 (stereo not drawn),-6.3%
14,Cc1ccccc1-n1nc2c(c1NC(=O)COc1ccc(Cl)cc1)CS(=O)C2 (stereo not drawn),10%
15,CCN1C(=O)c2cccc3c(S(=O)(=O)Nc4nc(C)cs4)ccc1c23,58.9% (active)
16,Cc1ccccc1Cn1cc(NC(=O)c2cc3nc(-c4ccco4)cc(C(F)(F)F)n3n2)cn1,29.2%
17,CC(C)(C)n1nnnc1C(c1cccs1)N(Cc1ccccc1)Cc1ccco1 (stereo not drawn),-4.3%
18,COC(=O)c1ccc(C)c(NS(=O)(=O)c2ccc(NC(C)=O)cc2)c1,20.6%
19,COC(=O)c1ccccc1S(=O)(=O)N(Cc1cc2ccc(OC)cc2[nH]c1=O)CC1CCCO1 (stereo not drawn),-2%
20,CC1CC(C)CN(c2oc(-c3ccccc3Cl)nc2C#N)C1 (stereo not drawn),2.5%
21,O=C(OCc1nnc(-c2ccccc2)o1)c1cc(=O)c2ccccc2o1,1.2%
22,Cc1ccccc1NC(=O)CSc1nc2c(c(-c3ccco3)c1C#N)CCCC2,-20.7%
23,Cc1csc(SCC(=O)Nc2c(C)n(C)n(-c3ccccc3)c2=O)n1,3.8%
24,O=C(COc1cccc(NC(=O)c2ccco2)c1)c1ccc(F)cc1,-13.8%
25,Cc1cc(C)nc(-n2nc(C)cc2NC(=O)CN2CCC(C)CC2)n1,0.1%

row,SMILES,cytotoxicity
1,COc1ccccc1-n1c(=O)oc2ccc(Cl)cc2c1=O,59.7% (active)
2,CCCOc1ccccc1C1CC(=O)Nc2cc3c(cc21)OCO3 (stereo not drawn),54.1% (active)
3,CC(=O)Nc1nc(C)c(-c2csc(Nc3ccc(O)cc3)n2)s1,58.6% (active)
4,CCN(CC)S(=O)(=O)c1cccc(C(=O)N2CCCCC2)c1,1.9%
5,O=C(Nc1nc(-c2cc3ccccc3oc2=O)cs1)c1ccco1,85% (active)
6,CCCc1nnc(NC(=O)c2cccc(OC)c2)s1,-16.1%
7,N[C@@H](Cc1ccc(O)c(I)c1)C(=O)O,-10.4%
8,CN(c1nc(-c2ccccc2)cs1)C1CCS(=O)(=O)C1 (stereo not drawn),4.5%
9,CC(=O)c1cccc(NC(=O)C=C(C)C)c1,5.6%
10,CC(C)CCn1nnnc1C(c1ccccc1F)N1CCC(C(N)=O)CC1 (stereo not drawn),-13.3%
11,O=C(Nc1cccc(C(F)(F)F)c1)C1CCCN(S(=O)(=O)c2cnc[nH]2)C1 (stereo not drawn),-7.5%
12,N#Cc1c(NC(=O)Cn2c(=O)oc3ccccc32)oc(-c2ccccc2)c1-c1ccccc1,72% (active)
13,Cc1ccc2nc(N3CCC(C(=O)O)CC3)nc(-c3ccccc3)c2c1,-3.3%
14,Cc1ccc2nc3sc(C(=O)N4CCOCC4)c(N)c3cc2c1,2.9%
15,Cc1nc(-c2ccccc2)cc(=O)[nH]1,4%
16,Cc1ccc(-c2cc(-c3cccc(F)c3)n[nH]2)c(O)c1,2.1%
17,O=C(CCCN1CCOCC1)c1ccc2c(c1)OCCO2,7.8%
18,Cc1ccc(S(=O)(=O)C(C#N)c2nc3ccccc3nc2N2CCCC2)cc1 (stereo not drawn),23.3%
19,COc1ccc(OC)c(C2CC(=O)NC(SC)=C2C#N)c1 (stereo not drawn),-2.9%
20,CC(=O)Nc1nc2ccc(Br)cc2s1,-11.8%
21,Oc1c(C(c2cccs2)N2CCN(c3ccccc3)CC2)sc2ncnn12 (stereo not drawn),-10%
22,CCCn1c(CN2CCN(C(=O)OCC)CC2)nc2c1c(=O)n(C)c(=O)n2C,-8.2%
23,O=C(OC1CCCCC1)c1ccc(NC(=O)c2ccco2)cc1,58.1% (active)
24,COc1ccc(C2C(C(C)=O)=C(C)N=c3s/c(=C/c4ccc5c(c4)OCO5)c(=O)n32)cc1 (stereo not drawn),-4.1%
25,COC(=O)c1sc(NC(=O)Cc2cccs2)nc1C,-9.1%

row,SMILES,cytotoxicity
1,CN(C)c1ccc(-c2nn3c(-c4ccc(Cl)cc4Cl)nnc3s2)cc1,60.2% (active)
2,CCC(=O)Nc1ccc2c(c1)ncn2-c1ccccc1OC,-35.6%
3,Cc1ccnc(NS(=O)(=O)c2ccc(NS(=O)(=O)Cc3ccccc3)cc2)n1,-21.7%
4,CCC(C)NC(=O)CCS(=O)(=O)c1ccc2c(c1)n(C)c(=O)c(=O)n2C (stereo not drawn),-0.5%
5,O=C(COc1ccc(-c2nnco2)cc1)N1CCN(S(=O)(=O)c2ccccc2)CC1,-13%
6,COC(=O)CSc1ncnc2c1sc1nc(-c3ccco3)c3c(c12)CC(C)(C)OC3,15%
7,COc1ccc(NC(C)=O)cc1NC(=O)CN1CCN(CC(=O)Nc2ccc(Cl)cc2)CC1,-12.5%
8,COC(=O)C(C(=O)OC)C(C(C)C)C(C(=O)OC)C(=O)OC,5.9%
9,CCCCOCCCNC(=O)c1c(-c2ccccc2)noc1C,6.3%
10,COC(=O)c1sc(NC(=O)COc2ccccc2OC)nc1C,-3%
11,COc1ccc2nc(NC(=O)Cc3ccc(OC)c(S(=O)(=O)N4CCOCC4)c3)sc2c1,13.1%
12,COc1ccc(-c2cnc(SCC(=O)Nc3ccc4c(c3)OCO4)n2Cc2ccco2)cc1,5%
13,Cc1cc(=O)[nH]c(SCc2cccc(Br)c2)n1,2.7%
14,O=C(Cc1cn2ccsc2n1)Nc1nc2c(s1)CCCC2,6.8%
15,CCNC(=O)N1c2ccc(OC)cc2C(C)=CC1(C)C,3.2%
16,Cc1nc(N)c(C#N)c(-c2ccccc2)c1C,13.3%
17,O=C(COc1cc(Cl)c(Cl)cc1Cl)Nc1ccncc1,14.9%
18,COc1ccc(CN(CC2CCCO2)S(=O)(=O)c2ccc(C(=O)O)cc2)cc1OC (stereo not drawn),8.1%
19,O=C(COC(=O)CSCC(=O)N1CCCCC1)NCc1ccc(F)cc1,-5.4%
20,CCNc1c2c3c(cccc3n(C)c1=O)C(=O)c1ccccc1-2,53.8% (active)
21,COCCn1c(SCC(=O)OCc2ccccc2)nc2c1c(=O)[nH]c(=O)n2C,-3.3%
22,COc1ccc(NC(=O)N2CCCC2)cc1OC,-16.9%
23,Cc1cc(C)nc(Nc2n[nH]c(-c3ccccc3Br)n2)n1,-1.8%
